What all share (assay): PBM; 200 nM protein, PBS
Details in all cases: dsDNA, one strand shown

The target in test [1] is ALX4 (Homo sapiens, UniProt Q9H161 200-286).
Test [2] concerns the target ALX4 (Homo sapiens, UniProt Q9H161 200-286, Q225E).
Test [3] addresses ALX1 (Homo sapiens, UniProt Q15699 118-204, L144V).
Test [4] has as its target ALX3 (Homo sapiens, UniProt O95076 139-225, N203Q).
For test [5], the target named is ALX1 (Homo sapiens, UniProt Q15699 118-204, L144R).
Test [6] deals with ALX3 (Homo sapiens, UniProt O95076 139-225).
The target in test [7] is PROP1 (Homo sapiens, UniProt O75360 56-141).
For test [8], the target named is HESX1 (Homo sapiens, UniProt Q9UBX0 95-180, R109Q).
Test [9] deals with PROP1 (Homo sapiens, UniProt O75360 56-141, R99H).
The target of test [10] is ALX3 (Homo sapiens, UniProt O95076 139-225, L168Q).
The target of test [11] is ALX3 (Homo sapiens, UniProt O95076 139-225, L168V).
Test [12] addresses PROP1 (Homo sapiens, UniProt O75360 56-141, F88S).
For test [13], the target named is ALX3 (Homo sapiens, UniProt O95076 139-225, N203S).
In test [14] the target is T1, PAX4 (Homo sapiens, UniProt O43316 9-242, R200K).
T1 sequence: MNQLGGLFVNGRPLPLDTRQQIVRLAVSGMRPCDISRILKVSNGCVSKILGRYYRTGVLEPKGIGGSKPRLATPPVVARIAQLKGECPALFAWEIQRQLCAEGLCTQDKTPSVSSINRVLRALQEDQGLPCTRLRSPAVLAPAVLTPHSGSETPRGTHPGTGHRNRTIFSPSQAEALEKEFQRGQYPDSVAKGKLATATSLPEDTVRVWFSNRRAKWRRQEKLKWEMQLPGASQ

Test [15] deals with T2, PAX4 (Homo sapiens, UniProt O43316 9-242).
T2 sequence: T1 sequence with K192R

In a further test the target is PITX2 (Homo sapiens, UniProt Q99697 72-157).
Test [16] addresses ALX1 (Homo sapiens, UniProt Q15699 118-204).
Test [17] addresses PRRX1 (Homo sapiens, UniProt P54821 80-166, F113S).
Test [18] has as its target T3, PAX4 (Homo sapiens, UniProt O43316 9-242, R200Q).
T3 sequence: T1 sequence with K192Q

Test [19] deals with T4, PAX4 (Homo sapiens, UniProt O43316 9-242, F177V).
T4 sequence: T1 sequence with F169V, K192R

The target of test [20] is T5, PAX4 (Homo sapiens, UniProt O43316 9-242, F177Y).
T5 sequence: T1 sequence with F169Y, K192R

Test [21] addresses HESX1 (Homo sapiens, UniProt Q9UBX0 95-180, F115L).
In test [22] the target is T6, PAX4 (Homo sapiens, UniProt O43316 9-242, R227W).
T6 sequence: T1 sequence with K192R, R219W

Test [23] concerns the target PRRX1 (Homo sapiens, UniProt P54821 80-166).
The target of test [24] is T7, NKX2-6 (Homo sapiens, UniProt A6NCS4 118-204).
T7 sequence: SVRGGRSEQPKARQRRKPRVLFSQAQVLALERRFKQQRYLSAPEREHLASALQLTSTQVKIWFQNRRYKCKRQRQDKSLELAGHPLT

In test [25] the target is T8, NKX2-6 (Homo sapiens, UniProt A6NCS4 118-204, F151L).
T8 sequence: T7 sequence with F34L

Test [26] deals with HOXB6 (Homo sapiens, UniProt P17509 132-218, K202E).
The target in test [27] is MSX2 (Homo sapiens, UniProt P35548 130-214, R199I).
For test [28], the target named is MSX2 (Homo sapiens, UniProt P35548 130-214).
Test [29] concerns the target MSX2 (Homo sapiens, UniProt P35548 130-214, F161Y).
Test [30] concerns the target HOXB6 (Homo sapiens, UniProt P17509 132-218).

Where a chain is given by its changes, count along the chain named.

Sequence of ALX1 (Homo sapiens, UniProt Q15699 118-204, L144R) (Q15699 118-204 L144R): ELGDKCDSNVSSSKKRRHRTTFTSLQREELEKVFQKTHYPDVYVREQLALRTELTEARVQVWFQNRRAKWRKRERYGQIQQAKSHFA
Sequence of ALX1 (Homo sapiens, UniProt Q15699 118-204, L144V) (Q15699 118-204 L144V): as the sequence (Q15699 118-204 L144R) above, with R27V counted along it
Sequence of ALX4 (Homo sapiens, UniProt Q9H161 200-286) (Q9H161 200-286): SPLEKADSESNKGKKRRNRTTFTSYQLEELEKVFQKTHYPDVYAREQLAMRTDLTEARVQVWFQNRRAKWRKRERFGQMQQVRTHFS
Sequence of ALX4 (Homo sapiens, UniProt Q9H161 200-286, Q225E) (Q9H161 200-286 Q225E): as the sequence (Q9H161 200-286) above, with Q26E counted along it
Sequence of PROP1 (Homo sapiens, UniProt O75360 56-141) (O75360 56-141): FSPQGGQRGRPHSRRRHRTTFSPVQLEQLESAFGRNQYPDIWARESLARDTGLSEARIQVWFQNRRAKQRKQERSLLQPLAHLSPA
Sequence of PROP1 (Homo sapiens, UniProt O75360 56-141, F88S) (O75360 56-141 F88S): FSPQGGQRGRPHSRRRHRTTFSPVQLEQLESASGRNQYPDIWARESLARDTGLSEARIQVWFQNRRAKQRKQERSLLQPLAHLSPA
Sequence of ALX1 (Homo sapiens, UniProt Q15699 118-204) (Q15699 118-204): as the sequence (Q15699 118-204 L144R) above, with R27L counted along it
Sequence of PROP1 (Homo sapiens, UniProt O75360 56-141, R99H) (O75360 56-141 R99H): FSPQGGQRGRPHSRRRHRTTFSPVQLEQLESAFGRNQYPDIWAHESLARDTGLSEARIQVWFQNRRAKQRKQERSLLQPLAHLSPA
Sequence of HESX1 (Homo sapiens, UniProt Q9UBX0 95-180, R109Q) (Q9UBX0 95-180 R109Q): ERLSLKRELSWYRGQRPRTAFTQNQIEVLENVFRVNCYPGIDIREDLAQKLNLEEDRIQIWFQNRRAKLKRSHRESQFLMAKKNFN
Sequence of HOXB6 (Homo sapiens, UniProt P17509 132-218, K202E) (P17509 132-218 K202E): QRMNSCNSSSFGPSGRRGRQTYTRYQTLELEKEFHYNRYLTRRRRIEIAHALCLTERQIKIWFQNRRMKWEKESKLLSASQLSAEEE
Sequence of MSX2 (Homo sapiens, UniProt P35548 130-214, F161Y) (P35548 130-214 F161Y): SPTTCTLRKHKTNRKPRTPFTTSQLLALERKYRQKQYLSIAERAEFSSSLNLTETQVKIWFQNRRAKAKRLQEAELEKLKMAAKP
Sequence of MSX2 (Homo sapiens, UniProt P35548 130-214, R199I) (P35548 130-214 R199I): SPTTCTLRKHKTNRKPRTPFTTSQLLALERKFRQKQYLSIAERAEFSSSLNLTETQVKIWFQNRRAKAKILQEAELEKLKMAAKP
Sequence of HESX1 (Homo sapiens, UniProt Q9UBX0 95-180, F115L) (Q9UBX0 95-180 F115L): as the sequence (Q9UBX0 95-180 R109Q) above, with Q15R, F21L counted along it
Sequence of ALX3 (Homo sapiens, UniProt O95076 139-225, L168V) (O95076 139-225 L168V): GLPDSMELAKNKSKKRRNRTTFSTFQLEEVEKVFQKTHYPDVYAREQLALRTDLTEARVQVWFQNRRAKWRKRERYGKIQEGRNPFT
Sequence of MSX2 (Homo sapiens, UniProt P35548 130-214) (P35548 130-214): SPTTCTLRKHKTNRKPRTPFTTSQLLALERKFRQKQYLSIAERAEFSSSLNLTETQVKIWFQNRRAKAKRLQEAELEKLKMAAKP
Sequence of HOXB6 (Homo sapiens, UniProt P17509 132-218) (P17509 132-218): as the sequence (P17509 132-218 K202E) above, with E71K counted along it
Sequence of PRRX1 (Homo sapiens, UniProt P54821 80-166, F113S) (P54821 80-166 F113S): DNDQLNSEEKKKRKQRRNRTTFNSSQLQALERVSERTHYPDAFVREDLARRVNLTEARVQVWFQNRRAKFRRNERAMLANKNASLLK
Sequence of ALX3 (Homo sapiens, UniProt O95076 139-225, L168Q) (O95076 139-225 L168Q): as the sequence (O95076 139-225 L168V) above, with V30Q counted along it
Sequence of ALX3 (Homo sapiens, UniProt O95076 139-225, N203Q) (O95076 139-225 N203Q): as the sequence (O95076 139-225 L168V) above, with V30L, N65Q counted along it
Sequence of ALX3 (Homo sapiens, UniProt O95076 139-225) (O95076 139-225): as the sequence (O95076 139-225 L168V) above, with V30L counted along it
Sequence of ALX3 (Homo sapiens, UniProt O95076 139-225, N203S) (O95076 139-225 N203S): as the sequence (O95076 139-225 L168V) above, with V30L, N65S counted along it
Sequence of PRRX1 (Homo sapiens, UniProt P54821 80-166) (P54821 80-166): as the sequence (P54821 80-166 F113S) above, with S34F counted along it

As to AATTAAAG, the binding signal was 13.6 upbm affinity estimate (log intensity, higher = more binding, comparable within an allelic series) in the test with ALX4 [1]; 12.8 upbm affinity estimate (log intensity, higher = more binding, comparable within an allelic series) with ALX4 [2]; 11.4 upbm affinity estimate (log intensity, higher = more binding, comparable within an allelic series) in the test with ALX1 [3]; 8.35 upbm affinity estimate (log intensity, higher = more binding, comparable within an allelic series) with ALX3 [4]; 11 upbm affinity estimate (log intensity, higher = more binding, comparable within an allelic series) with ALX1 [5]; 12.3 upbm affinity estimate (log intensity, higher = more binding, comparable within an allelic series) in the test with ALX3 [6]. Also, the binding signal was 11.2 upbm affinity estimate (log intensity, higher = more binding, comparable within an allelic series) with PROP1 [7]; 8.69 upbm affinity estimate (log intensity, higher = more binding, comparable within an allelic series) in the test with HESX1 [8]; 10.9 upbm affinity estimate (log intensity, higher = more binding, comparable within an allelic series) with PROP1 [9]; 10.3 upbm affinity estimate (log intensity, higher = more binding, comparable within an allelic series) with ALX3 [10]; 9.9 upbm affinity estimate (log intensity, higher = more binding, comparable within an allelic series) with ALX3 [11]; 7.55 upbm affinity estimate (log intensity, higher = more binding, comparable within an allelic series) in the test with PROP1 [12]. In the test with ALX3 [13], the binding signal is 8.43 upbm affinity estimate (log intensity, higher = more binding, comparable within an allelic series).

Regarding ATAGAGAT, the binding signal was 10.5 upbm affinity estimate (log intensity, higher = more binding, comparable within an allelic series) in the test with PAX4 [14] and 10.6 upbm affinity estimate (log intensity, higher = more binding, comparable within an allelic series) with PAX4 [15].

GAGGACTC: the binding signal with ALX4 [1] is 8.06 upbm affinity estimate (log intensity, higher = more binding, comparable within an allelic series); with ALX4 [2], 8.19 upbm affinity estimate (log intensity, higher = more binding, comparable within an allelic series); with ALX1 [3], 6.41 upbm affinity estimate (log intensity, higher = more binding, comparable within an allelic series); in the test with PITX2 it was 7.89 upbm affinity estimate (log intensity, higher = more binding, comparable within an allelic series); in the test with ALX1 [5] it was 6.53 upbm affinity estimate (log intensity, higher = more binding, comparable within an allelic series); with ALX1 [16], 6.39 upbm affinity estimate (log intensity, higher = more binding, comparable within an allelic series).

AATTATGT: the binding signal in the test with PAX4 [14] was 11.6 upbm affinity estimate (log intensity, higher = more binding, comparable within an allelic series); in the test with PRRX1 [17] it was 11 upbm affinity estimate (log intensity, higher = more binding, comparable within an allelic series); with PAX4 [15], 12.1 upbm affinity estimate (log intensity, higher = more binding, comparable within an allelic series); with ALX1 [3], 11.4 upbm affinity estimate (log intensity, higher = more binding, comparable within an allelic series); with PAX4 [18], 11.8 upbm affinity estimate (log intensity, higher = more binding, comparable within an allelic series); with ALX1 [5], 11.1 upbm affinity estimate (log intensity, higher = more binding, comparable within an allelic series). Moreover, the binding signal is 10.7 upbm affinity estimate (log intensity, higher = more binding, comparable within an allelic series) with PAX4 [19]; 11 upbm affinity estimate (log intensity, higher = more binding, comparable within an allelic series) with PAX4 [20]; 11 upbm affinity estimate (log intensity, higher = more binding, comparable within an allelic series) with PROP1 [7]; 10.7 upbm affinity estimate (log intensity, higher = more binding, comparable within an allelic series) with PROP1 [9]; 7.74 upbm affinity estimate (log intensity, higher = more binding, comparable within an allelic series) with PROP1 [12]; 7.75 upbm affinity estimate (log intensity, higher = more binding, comparable within an allelic series) with HESX1 [21]. Besides, the binding signal with PAX4 [22] was 11 upbm affinity estimate (log intensity, higher = more binding, comparable within an allelic series); in the test with PRRX1 [23], 13.3 upbm affinity estimate (log intensity, higher = more binding, comparable within an allelic series).

Consider CCACATGG, for which the binding signal with ALX4 [1] was 8.13 upbm affinity estimate (log intensity, higher = more binding, comparable within an allelic series); with ALX4 [2], 8.32 upbm affinity estimate (log intensity, higher = more binding, comparable within an allelic series); in the test with NKX2-6 [24] it was 9.61 upbm affinity estimate (log intensity, higher = more binding, comparable within an allelic series); in the test with NKX2-6 [25] it was 9.23 upbm affinity estimate (log intensity, higher = more binding, comparable within an allelic series).

For the sequence CAGCGTAA, the binding signal with PAX4 [14] was 10.6 upbm affinity estimate (log intensity, higher = more binding, comparable within an allelic series); in the test with PAX4 [15] it was 10.8 upbm affinity estimate (log intensity, higher = more binding, comparable within an allelic series).

With AATTTTCA, the binding signal is 11.5 upbm affinity estimate (log intensity, higher = more binding, comparable within an allelic series) with ALX4 [1]; 10.4 upbm affinity estimate (log intensity, higher = more binding, comparable within an allelic series) in the test with ALX4 [2]; 9.64 upbm affinity estimate (log intensity, higher = more binding, comparable within an allelic series) with ALX1 [3]; 9.33 upbm affinity estimate (log intensity, higher = more binding, comparable within an allelic series) with ALX1 [5]; 10 upbm affinity estimate (log intensity, higher = more binding, comparable within an allelic series) with ALX1 [16].

For the sequence CAGCCCGC, the binding signal in the test with PAX4 [14] is 9.17 upbm affinity estimate (log intensity, higher = more binding, comparable within an allelic series); with PAX4 [15] it was 9.23 upbm affinity estimate (log intensity, higher = more binding, comparable within an allelic series); with HOXB6 [26] it was 9 upbm affinity estimate (log intensity, higher = more binding, comparable within an allelic series); with MSX2 [27] it was 9.36 upbm affinity estimate (log intensity, higher = more binding, comparable within an allelic series); with PAX4 [18] it was 9.12 upbm affinity estimate (log intensity, higher = more binding, comparable within an allelic series); with PAX4 [19], 9.04 upbm affinity estimate (log intensity, higher = more binding, comparable within an allelic series). Besides, the binding signal in the test with MSX2 [28] was 9.33 upbm affinity estimate (log intensity, higher = more binding, comparable within an allelic series); with PAX4 [20] it was 8.99 upbm affinity estimate (log intensity, higher = more binding, comparable within an allelic series); in the test with MSX2 [29], 9.37 upbm affinity estimate (log intensity, higher = more binding, comparable within an allelic series); with PAX4 [22], 9.09 upbm affinity estimate (log intensity, higher = more binding, comparable within an allelic series); in the test with HOXB6 [30], 8.96 upbm affinity estimate (log intensity, higher = more binding, comparable within an allelic series).

The record behind these values is PMC11006913.
